Measurements: the OligoGym collection

Each sequence was assayed against FAM163B (assay: pooled miR-30 sensor sort-seq; sequence = guide strand). Settings: shRNA.
Note: reference of the scale not given here.

| Sequence | sensor-assay potency score (higher = more potent) |
| --- | --- |
| TCCTGCAGGAAGAAGGTGGGGG | -0.682 |
| TTCTGGCTGAAGGAGGTGGAGG | -1.34 |
| TTGGTCAGCACCAGGTTGCGGT | -0.802 |
| TAGCACAGAACAGCGATGATGC | -0.556 |
| TCCGACTCGTCCTTCTTGCAGC | -1.44 |
| TCGCAGTGGGAGCAGCTGCGGC | -1.52 |
| TCTTGCAGCAGTAGTACTGGAG | -0.35 |
| TTGTAGAGCACGCGCTCCCCGC | -1.32 |
| TTCTTGCAGCAGTAGTACTGGA | -0.857 |
| TTGCGGTTGGAGTGCAGCGGGG | -1.47 |
| TAGAGCACGCGCTCCCCGCCGT | -0.76 |
| TCCTCCGACTCGTCCTTCTTGC | -1.53 |

Each sequence was assayed against FAM164C in the same assay as above. Settings: shRNA.

| Sequence | sensor-assay potency score (higher = more potent) |
| --- | --- |
| TAATTTTCTGTAGCTCTCCGTT | -0.559 |
| TAGAGGTGGAAGACAGTTCTTG | -0.364 |
| TTTCTTTCTGCTTTGCATCAAA | -1.22 |
| TAGTCTTCGGATCTGCACCCAC | -0.402 |
| TTTGTTGCTCAAAAGCTGCTTC | 0.134 |
| TTATCCAGAATCAACTCTTTGT | -0.353 |
| TAGCTCTGCAGGCAGATCTGGG | -1.11 |
| ATCACTTTCTGGATCTTGCTGG | 0.553 |
| TTTACTGCTGAAGAGAAGCAGA | -0.62 |
| TTCTTGATGGTCTTACACTTGG | -0.537 |
| TTGATGGTCTTACACTTGGGAA | -1.53 |
